Screens: PubChem BioAssay, National Center for Advancing Translational Sciences (NCATS)
G9a inh: inhibitors of human histone lysine methyltransferase G9a; G9a H3K9 monomethylation, AlphaScreen, 2 h; 8.8% of 350,000 active; Potency, µM (series often up to 102 µM), for the others: at the top dose activity, negative = inhibition, most hits filed as inhibitors; Q96KQ7; also: % is scaled to controls: 0 for no effect and ±100 for the full control effect; nearly all actives have a fitted effect of over 75% in size
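AlphaScreen detection with an anti-monomethyl H3K9 antibody quantified product after a 2 h room-temperature reaction containing 500 nM biotinylated H3K9 peptide, 20 µM SAM and 20 nM enzyme, which had been preincubated 15 min with compound.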
L3MBTL1 inh: inhibitors of human L3MBTL1; 0.66% of 230,000 active; AlphaScreen L3MBTL1–H3K9me1 peptide binding; Q9Y468; Potency, µM (doses to about 57.1 µM), without a hit: at the highest dose activity, negative = inhibition, actives largely listed as inhibitors; also: % is scaled to controls: 0 for no effect and ±100 for the full control effect; nearly all actives have a fitted effect of over 60% in size
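First, the protein-peptide complex forms for 30 min at room temperature (L3MBTL1 50 nM, biotinylated H3K9me1 peptide 75 nM). Next, compounds are pin-transferred and incubated 30 min. Finally, AlphaScreen beads are added and read after 30 min.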
BAZ2B block: blocks human BAZ2B; Potency, µM (highest dose often 114 µM), without a hit: top-dose activity change, negative = inhibition, usual class: inhibitors; 4.4% of 360,000 active; AlphaScreen BAZ2B-H3K14Ac peptide displacement; Q9UIF8; also: % is scaled to controls: 0 for no effect and ±100 for the full control effect; nearly all actives have a fitted effect of over 60% in size
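Complex of BAZ2B and biotin-H3K14Ac (50 nM apiece) forms over 30 min at RT, then faces library compounds up to 110 uM for another 30 min; AlphaScreen beads added, 20 min dark incubation, luminescence read.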
HP1b binding inh: HP1-beta chromodomain-methylated histone interaction inhibition. Potency, µM (doses to about 114 µM), inactives show at the top dose activity change, negative = inhibition, actives largely listed as inhibitors. AlphaScreen HP1-beta / biotin-H3K9me3 peptide binding. P83916. 0.56% of 390,000 active; also: nearly all actives have a fitted effect of over 70% in size
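AlphaScreen: HP1-beta (50 nM) preformed 30 min with biotin-H3(1-18)K9me3 peptide (50 nM) in PBS pH 7.4, 0.01% Tween-20. Compound added for 30 min at RT, then streptavidin donor/nickel chelate acceptor beads (10 ug/mL) for 30 min.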
JMJD2A Tudor: inhibitors of human JMJD2A Tudor domain | O75164 | AlphaScreen JMJD2A-Tudor / H3K4me3 peptide binding | 4.4% of 390,000 active | Potency, µM (series often up to 114 µM), for the others: top-dose activity change, negative = inhibition, most hits filed as inhibitors; also: % is scaled to controls: 0 for no effect and ±100 for the full control effect; nearly all actives have a fitted effect of over 50% in size
The depositor's hits bear a star; ? = inconclusive; · = not tested or not shown; ! = repeats disagree; [ ] = remark or other dose. This is a sample that favours compounds with a hit; in the whole collection about 11% have one here. Calls follow the shape of the dose curve; as a rule, active = well fitted inhibition curve with a large enough effect; inconclusive = small, poorly fitted or top-dose-only effect; inactive = no such curve, though single readings can be large or run the other way. Potency is read from the fitted curve at half-maximal effect.

SMILES	G9a inh	L3MBTL1 inh	BAZ2B block	HP1b binding inh	JMJD2A Tudor
O=C(Nc1ccon1)c1ccc(N2CCCCC2)c([N+](=O)[O-])c1	-45%	-45%	?	-32%	?
COc1cc(C(c2c(C)[nH][nH]c2=O)c2c(C)[nH][nH]c2=O)cc([N+](=O)[O-])c1O	?	·	?	?	45µM*
CCOc1ccc(S(=O)(=O)Nc2nc3ccccc3nc2Nc2ccc(N3CCOCC3)cc2)cc1	10µM*	-21%	28µM*	?	50µM*
O=C1C2C3C=CC(C4CC34)C2C(=O)N1/N=C/c1ccc(-c2ccc([N+](=O)[O-])cc2)o1 (centres undefined)	4%[59 µM]	-11%	-12%	27%	-1%
CCOc1ccc(OCCn2ccnc2)cc1	10µM*	0%	50µM*	?	5µM*
Cc1cc2c(s1)c1cnn(Cc3c(F)cccc3F)c(=O)c1n2C	·	·	·	·	-18%
O=C1/C(=C/c2cccs2)N=C(c2cccs2)N1Nc1ccccc1	50µM*	·	?	-17%	?
Cc1ccn2cc(CNS(=O)(=O)c3ccc4ccccc4c3)nc2c1	71µM*	·	-26%	21%	-15%
CCC1(c2ccccc2)NC(=O)N(CC(=O)NCc2ccc(F)cc2)C1=O (centres undefined)	24%	·	2%	-1%	-10%
COCCNCC(=O)Nc1ccc(C)c(S(=O)(=O)N2CCCCC2)c1	8.9µM*	7%	·	?	35µM*
CC(c1ccc(F)cc1)n1c(-c2cccs2)n[nH]c1=S (centres undefined)	5µM*	-7%	-31%	20%	?
CCOc1ccc(Nc2oc(/C=C/c3cc(OC)c(OC)c(OC)c3)nc2C#N)cc1	4%[59 µM]	·	-24%	30%	-11%
Cc1cccc(NC(=O)CSc2nnc(-c3cc(C)[nH]n3)n2N)c1	-7%	·	-14%	49%	4%
O=C(CCc1nc2ccccc2c(=O)[nH]1)Nc1ccc(F)cc1	17%	-1%	1%	28%	13%[57.1 µM]
COc1ccc(C2c3c(oc4cc(C)cc(C)c4c3=O)C(=O)N2Cc2ccco2)cc1OC (centres undefined)	1%[59 µM]	·	1%	33%	-2%
CC(CC(=O)O)Nc1ccccc1O (centres undefined)	2µM*	-5%	45µM*	-11%	0.1µM*
Cn1c2ccccc2c(=O)c2ccc(C#CC3(O)CCCCC3)cc21	79µM*	29%	17%	147%	32%
Cc1cc(SCC(=O)c2cccc([N+](=O)[O-])c2)nc(=O)[nH]1	28µM*	·	?	?	?
CCN(CC(=O)Nc1ccc(NC(C)=O)cc1)C(=O)CSc1ncnc2sc(C)c(C)c12	13µM*	-28%	-32%	8%	?
N#Cc1nc(-c2ccc(OCc3ccc(Cl)cc3)cc2)oc1N1CCCCCC1	·	·	·	-26%[57 µM]	-17%[57.1 µM]
CCOC(=O)c1ccc(CNCc2ccccc2)cc1	?	10%	-3%	10%	-12%
CC1=C(C(=O)Nc2ccc(C)cc2C)C(c2ccc(Br)cc2)n2ncc(C(=O)Nc3cccc(C)c3)c2N1 (centres undefined)	-27%[59 µM]	·	7%[57.1 µM]	25%	-11%
O=c1[nH]nc(Cc2ccccc2)c2ccccc12	-4%[59 µM]	·	7%	20%	-4%
CC(Oc1ccc2ccc(=O)oc2c1)C(=O)NC1CC(C)(C)NC(C)(C)C1 (centres undefined)	?	·	-5%	50%	-11%
c1ccc(C[n+]2cccc3c4ccccc4ccc32)cc1	·	6%	-1%	35%	18%
S=C(NCCCN1CCOCC1)NCCCN1CCOCC1	8.9µM*	3%	7%	?	7%[57.1 µM]
CCCCN1C(=O)C(=Nc2cccc3cnccc23)c2ccccc21	45µM*	-2%	28µM*	?	?
CC(=O)c1cc2c(cc1NC(=O)CN1CCCCC1C)OCO2 (centres undefined)	13µM*	·	79µM*	?	20µM*
CCc1ccc(-n2nc(C)c3c(C)cc(=O)n(CC(=O)Nc4ccc(C(C)=O)cc4)c32)cc1	13%[59 µM]	·	-1%	6%	-19%
Cc1ccc(C)c(N=Nc2nc3ccccc3n2C)c1	30%[0.501 µM]	?	8.9µM*	16µM*	25µM*
